# Measured values as given in PubChem BioAssay.
# Several values for one entry are separate records, joined by “and”; a condition that tells them apart may be missing. Equal entries are not always repeated. Records with an inconclusive call do not appear. Activity calls are given as the source filed them. Unless noted, the limit is not given here; nearly all actives have AC50 up to about 26 µM.
# What was measured:
# [1] = stimulators of nuclear beta-catenin in C2C12, primary screen, imaging, WNT3A-conditioned medium, mouse C2C12, NPC library (AID 1117326; in the data active = nuclear beta-catenin stimulation mostly above about 4.2%, no sharp cut-off; inactive = mostly below about 10%; also: reference of the scale not given here); settings: stronger effect = higher value
# [2] = stimulators of insulin release from INS-1E, primary screen, cell-based, 5 mM glucose, NPC library (AID 1117329;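 active = compound raises insulin release from rat beta cells at 5 mM glucose, no numeric limit stated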; also: reference of the scale not given here); settings: rat INS-1E insulin secretion, at 10 µM, stronger effect = higher value
# [3] = growth inhibition of GSK3B-pretreated HCT116 cells – cell-based, CellTiter-Glo, 0.2 to 20 µM (AID 1117336;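 active = compounds lowering colon cancer cell viability after pretreatment blocking the GSK3B kinase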); settings: HCT116 viability after GSK3B inhibitor, at 20 µM, stronger effect = higher value
# [4] = inhibition of endothelial tube formation, primary screen, imaging, VEGF stimulated, CD31 staining, tube area, NPC library (AID 1117340;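 active = compound that reduces growth-factor-driven endothelial tube area in a mixed cell culture, no cutoff stated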); settings: VEGF-stimulated ADSC/ECFC co-culture, at 10 µM, stronger effect = higher value
# [5] = glucagon-like peptide 1 release enhancers, primary assay, NCI-H716 cell line, NPC library (AID 1117341;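 active = compound raises GLP1 secretion from the human gut endocrine cells, with no numeric limit stated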; also: reference of the scale not given here); settings: NCI-H716 cells, at 10 µM, stronger effect = higher value
# [6] = HCT116 colon cancer cell growth inhibition, primary screen, CellTiter-Glo luminescence, NPC library (AID 1117342;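 active = compounds that lower survival of HCT116 colon cancer cells in the luminescence readout, no numeric limit stated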); settings: at 20 µM (top of the series)
# [7] = CellTiter-Glo luminescent readout of SW480 viability loss, NPC library primary (AID 1117343;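 active = compounds that lower viability of the colon cancer cells in the luminescence readout, with no numeric limit stated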); settings: CellTiter-Glo luminescence; at 20 µM (top of the series) unless noted
# [8] = decreased DLD-1 cellular survival, CellTiter-Glo luminescent readout, NPC compound collection, primary HTS (AID 1117346;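 active = compounds that lower survival of DLD-1 colon cancer cells in the luminescence readout, no cutoff given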); settings: DLD-1 viability, CellTiter-Glo luminescence; at 20 µM (top of the series)
# [9] = growth inhibition of DIPG glioma cells, dose response, cell-based, JHH-DIPG-1, MIPE4.0, CellTiter-Glo, qHTS (AID 1347062; cut-off not given, nearly all actives have AC50 up to about 27 µM;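 as to AC50: cells exposed to compound for two days before readout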); settings: JHH-DIPG-1 viability, CellTiter-Glo ATP luminescence
# [10] = viability loss in pontine glioma line – cell-based, SU-DIPG-XXV, MIPE5.0, CellTiter-Glo, qHTS, dose response (AID 1347065); settings: CellTiter-Glo ATP luminescence;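 also: cells exposed to compound for 48 hours before ATP readout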
# [11] = SU-DIPG-VI glioma cell viability, MIPE4.0 library, CellTiter-Glo luminescence, qHTS (AID 1347066; cut-off not given, nearly all actives have AC50 up to about 30 µM;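 also: cells exposed to compound for 48 hours before readout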); settings: CellTiter-Glo ATP luminescence
# [12] = JHH-DIPG-1 glioma cell viability, MIPE5.0 library, CellTiter-Glo luminescence, qHTS (AID 1347067); settings: JHH-DIPG-1 glioma viability, CellTiter-Glo ATP luminescence;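 also: cells exposed to compound for 48 hours before readout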
# [13] = SU-DIPG-XXV glioma cell viability, MIPE5.0 library, qHTS (AID 1347068; cut-off not given, nearly all actives have IC50 up to about 30 µM)
# [14] = survival rescue of mitochondrial mutant cells in low glucose, primary screen, MELAS cybrids, Rieske KO mouse fibroblasts, CellTiter-Glo (AID 1508586;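 active = mean z-score across replicates of 1.96 or higher in either the MELAS or the Rieske mutant cell line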;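 also: z relative to plate mean and SD of compound and empty wells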)
# [15] = liver-stage malaria parasite growth inhibition, primary screen, cell-based, HepG2, luciferase luminescence, HepG2 viability (AID 624349; in the data active = parasite load remaining mostly below about 12%, no sharp cut-off; inactive = mostly above about 10%;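 also: 100% = mean of DMSO negative control wells on the same plate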); settings: P. berghei liver stage in HepG2, luciferase luminescence, concentration not given here; parasite load remaining: stronger effect = lower value; viability: measured here: HepG2 viability without parasites
# [16] = growth inhibition of DIPG glioma cells, dose response, cell-based, SU-DIPG-IV, MIPE4.0, CellTiter-Glo, qHTS (AID 1347063; cut-off not given, nearly all actives have AC50 up to about 30 µM;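 also: compound exposure lasted 48 hours before the viability readout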); settings: SU-DIPG-IV viability, CellTiter-Glo ATP luminescence
# [17] = sensitizers of A549 cells to miR-34 induction, primary screen, imaging, A549 dox-inducible miR-34, nuclei and caspase counts (AID 1347080;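 active = compounds whose cell count with miR-34 switched on is under 0.7 times the count with it off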); settings: A549 miR-34 inducible, Hoechst nuclei count, 48 h
# [18] = viability rescue of complex I mutant cybrids, primary screen, cell-based, galactose medium, ATP luminescence (AID 1645843;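 active = z-score of at least 1.8 in each of two replicates, scored against plate mean and spread of sample wells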;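 also: positive z means more ATP and so rescue of galactose-driven cybrid death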); settings: complex I mutant cybrid cells, 72 h, stronger effect = higher value
# [19] = MELAS cybrid survival, CellTiter-Glo 48 h, stronger effect = higher value
# [20] = Rieske KO mouse fibroblast survival, CellTiter-Glo 72 h
# [21] = stronger effect = lower value, cell number ratio, induced over uninduced
# [22] = measured here: relative caspase fold change +Dox/-Dox
# [23] = measured here: total cells with miR-34 induction, stronger effect = lower value
# [24] = measured here: total cells without miR-34 induction
smiles,measurement,setting,value
O=c1[nH]c(=O)n([C@H]2C[C@H](O)[C@@H](CO)O2)cc1C(F)(F)F,nuclear beta-catenin stimulation,[1]; at 10 µM,44.5% (active)
same,nuclear beta-catenin stimulation,"[1]; stimulation, at 2 µM",39%
same,insulin secretion stimulation,[2],1.1% (inactive)
same,viability decrease,[3],84.6% (active)
same,tube area decrease,[4],99.5% (active)
same,GLP1 secretion stimulation,[5],-3.2% (inactive)
same,inhibition of viability,[6],84% (active)
same,viability decrease (inhibition),[7],98.1% (active)
same,viability decrease (inhibition),[8],41.5% (active)
same,outcome,[9],inactive
same,outcome,[10],inactive
same,outcome,[11],inactive
same,outcome,[12],inactive
same,outcome,[13],inactive
same,z-score,[14]; [19],0.972 (inactive)
same,z-score,[14]; [20],1.84
O=C(O)c1c(Cl)c(Cl)c(Cl)c(Cl)c1-c1c2cc(I)c(=O)c(I)c-2oc2c(I)c(O)c(I)cc12,nuclear beta-catenin stimulation,[1]; at 10 µM,-2.4% (inactive)
same,nuclear beta-catenin stimulation,"[1]; stimulation, at 2 µM",-0.6%
same,insulin secretion stimulation,[2],-1.2% (inactive)
same,viability decrease,[3],96.7% (active)
same,tube area decrease,[4],23.9% (inactive)
same,GLP1 secretion stimulation,[5],-4.3% (inactive)
same,inhibition of viability,[6],91.6% (active)
same,viability decrease (inhibition),[7],90.7% (active)
same,viability decrease (inhibition),[8],73.4% (active)
same,AC50,[10],3.32 µM (active)
same,AC50,[12],8.33 µM (active)
CCCS(=O)c1ccc2nc(NC(=O)OC)[nH]c2c1 (stereo not drawn),parasite load remaining,[15],34.6% (inactive)
same,viability,[15],83%
same,nuclear beta-catenin stimulation,[1]; at 10 µM,4.7% (inactive)
same,nuclear beta-catenin stimulation,"[1]; stimulation, at 2 µM",-1.8%
same,insulin secretion stimulation,[2],0.2% (inactive)
same,viability decrease,[3],71.2% (active)
same,tube area decrease,[4],20.1% (inactive)
same,GLP1 secretion stimulation,[5],0.6% (inactive)
same,inhibition of viability,[6],65.2% (active)
same,viability decrease (inhibition),[7],87.9% (active)
same,viability decrease (inhibition),[8],29.6% (inactive)
same,AC50,[16],14.8 µM (active)
same,AC50,[10],23.5 µM (active)
same,outcome,[12],inactive
same,outcome,[13],inactive
same,fold change,[17]; [21],0.922 (inactive) and 0.972 (inactive)
same,fold change,[17]; [22],0.991 and 1.16
same,cell count,[17]; [23],6780 and 6570
same,cell count,[17]; [24],7350 and 6760
same,z-score,[14]; [19],-0.274 (inactive) and -0.499 (inactive)
same,z-score,[14]; [20],0.419 and -0.334
same,z-score,[18],0.54 (inactive)
CCCCCCCCOc1ccccc1C(=O)Nc1ccc(C(=O)OCC[N+](C)(CC)CC)cc1,nuclear beta-catenin stimulation,[1]; at 10 µM,4.2% (inactive)
same,nuclear beta-catenin stimulation,"[1]; stimulation, at 2 µM",0.1%
same,insulin secretion stimulation,[2],15.7% (inactive)
same,viability decrease,[3],99.7% (active)
same,tube area decrease,[4],101% (active)
same,GLP1 secretion stimulation,[5],-3.3% (inactive)
same,inhibition of viability,[6],98.4% (active)
same,viability decrease (inhibition),[7],88.6% (active)
same,viability decrease (inhibition),[8],99% (active)
same,AC50,[9],23.5 µM (active)
same,AC50,[16],18.7 µM (active)
same,fold change,[17]; [21],0.913 (inactive)
same,fold change,[17]; [22],0.694
same,cell count,[17]; [23],7980
same,cell count,[17]; [24],8740
same,z-score,[14]; [19],-0.155 (inactive)
same,z-score,[14]; [20],-0.0436
COc1cc(C(C)=O)ccc1OCCCN1CCC(c2noc3cc(F)ccc23)CC1,nuclear beta-catenin stimulation,[1]; at 10 µM,1.5% (inactive)
same,nuclear beta-catenin stimulation,"[1]; stimulation, at 2 µM",0.5%
same,insulin secretion stimulation,[2],3.8% (inactive)
same,viability decrease,[3],66.1% (active)
same,tube area decrease,[4],16.7% (inactive)
same,GLP1 secretion stimulation,[5],6.5% (inactive)
same,inhibition of viability,[6],80.7% (active)
same,viability decrease (inhibition),[7],100% (active)
same,viability decrease (inhibition),[8],33.5% (inactive)
same,outcome,[16],inactive
same,fold change,[17]; [21],0.893 (inactive) and 0.919 (inactive)
same,fold change,[17]; [22],0.354 and 0.917
same,cell count,[17]; [23],6850 and 7430
same,cell count,[17]; [24],7670 and 8090
same,z-score,[14]; [19],-0.601 (inactive) and -0.433 (inactive)
same,z-score,[14]; [20],0.999 and 0.549
same,z-score,[18],-1.19 (inactive)
